ADAM10 inh: ADAM10 inhibition, QFRET primary screen; 370,000 compounds, 0.62% hits; inhibition, % at 7 µM; O14672; recombinant ADAM10, EDANS/DABCYL FRET peptide cleavage, 3 h; AID 720582;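 active = inhibition above a per-campaign cutoff equal to the mean of compounds falling between control-based bounds plus 3 SD, cut at about 20% in these data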
proKLK7 act: activators of human kallikrein-7 zymogen; purified proKLK7, EDANS-DABCYL substrate fluorescence; 100% is mature enzyme control, 0% vehicle; AID 652039; P49862; 370,000 compounds, 0.9% hits; activation, % at 7 µM;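 active = activation above the mean of all tested compounds plus 3 SD, computed per campaign excluding outliers beyond control limits, cut at about 13% in these data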
MPTP inh: permeability transition pore inhibition | isolated mouse mitochondria, Ca2+ swelling absorbance, 30 min | inhibition, % at 10 µM | 360,000 compounds, 1.4% hits;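 active = inhibition of 50% or more, scaled per plate between neutral and stimulator controls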
DSG3 Ab inh: inhibitors of pemphigus antibody binding to human desmoglein-3; AID 588358; DSG3-coupled beads, scFv-anti-DSG3-GFP binding, flow cytometry; active compounds read low; P32926; 310,000 compounds, 0.48% hits; binding (percent of control), % at 10 µM;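 active = binding more than 3 SD below its plate's average and above zero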;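 note: hits lower antibody fragment binding to DSG3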
ADAM17 inh: inhibits human ADAM17; recombinant ADAM17, EDANS/DABCYL FRET peptide cleavage; inhibition, % at 6.95 µM; 370,000 compounds, 0.83% hits;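 active = inhibition above the mean of compounds lying between control limits plus 3 SD, set per campaign, cut at about 8.5% in these data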
Target sequence (P78536 215-824 limits assumed): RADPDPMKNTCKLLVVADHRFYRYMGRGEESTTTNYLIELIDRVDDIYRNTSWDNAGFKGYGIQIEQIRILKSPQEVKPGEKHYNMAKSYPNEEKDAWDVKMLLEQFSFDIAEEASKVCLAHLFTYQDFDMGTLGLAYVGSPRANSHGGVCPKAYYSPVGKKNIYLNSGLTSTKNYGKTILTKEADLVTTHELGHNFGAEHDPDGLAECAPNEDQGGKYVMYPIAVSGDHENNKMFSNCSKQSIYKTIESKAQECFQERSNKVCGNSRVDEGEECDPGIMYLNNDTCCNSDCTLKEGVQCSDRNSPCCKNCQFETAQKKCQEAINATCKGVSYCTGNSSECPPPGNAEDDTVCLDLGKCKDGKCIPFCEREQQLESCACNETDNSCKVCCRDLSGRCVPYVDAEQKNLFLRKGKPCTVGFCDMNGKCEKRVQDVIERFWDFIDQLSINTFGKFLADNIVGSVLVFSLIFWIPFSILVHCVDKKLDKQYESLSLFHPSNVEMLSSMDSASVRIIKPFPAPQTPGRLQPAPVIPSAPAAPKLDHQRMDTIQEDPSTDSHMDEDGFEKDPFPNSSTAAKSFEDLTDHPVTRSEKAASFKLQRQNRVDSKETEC
rCAG binder: molecules binding r(CAG) RNA repeats; 370,000 compounds, 1.3% hits; AID 651821; inhibition, % at 3 µM; r(CAG) RNA repeat, TO-PRO-1 dye displacement fluorescence;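 active = inhibition above the plate cutoff, the mean of all test compounds on that plate plus 3 SD, cut at about 35% in these data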;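 note: higher means more dye released from RNA so lower well fluorescence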
MPTP counter: membrane potential counter-screen of mitochondrial pore inhibitors | shares compounds with MPTP inh | 5,000 compounds, 78% hits | isolated mitochondria, Rhodamine 123 fluorescence | AID 624504 | inhibition, % at 10 µM; in the data active = inhibition above about 22%
rCAG bind conf: r(CAG) RNA repeat binding, confirmation; inhibition, % at 3 µM; 4,300 compounds, 70% hits; TO-PRO-1 dye displacement fluorescence; shares compounds with rCAG binder;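 active = inhibition above a per-plate cutoff, the mean inhibition of sample wells plus 3 SD, cut at about 35% in these data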;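 note: loss of TO-PRO-1 fluorescence as compound displaces dye from 1x1 AA loop RNA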
DNA CAG counter: DNA CAG dye complex inhibition counter-screen | inhibition, % at 3 µM | AID 652068 | d(CAG) DNA oligo TO-PRO-1 dye displacement, fluorescence | shares compounds with rCAG binder | 4,300 compounds, 94% hits;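 active = inhibition above its plate's cutoff, the mean test-well inhibition plus 3 SD, cut at about 4.8% in these data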;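 note: hits displace the dye from DNA and so lower well fluorescence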
ADAM10 confirm: confirmation of inhibitors of human ADAM10; inhibition, % at 6.95 µM; 2,100 compounds, 1% hits; ADAM10 QFRET peptide cleavage, EDANS fluorescence; AID 743208; shares compounds with ADAM10 inh;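 active = inhibition above about 20% chosen separately for each screening run, limit read from the data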
ADAM17 counter: ADAM17 inhibition, counter-screen for ADAM10 exosite hits. AID 743214. shares compounds with ADAM10 inh. inhibition, % at 6.95 µM. 2,100 compounds, 0.5% hits. ADAM17 QFRET peptide cleavage, EDANS fluorescence;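 active = mean triplicate inhibition above the solvent-only control wells' mean plus 3 SD, cut at about 12% in these data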
ADAM10 counter: ADAM10 inhibition, counter-screen for ADAM17 exosite hits; recombinant ADAM10, EDANS/DABCYL FRET peptide cleavage, 3 h; shares compounds with ADAM17 inh; AID 743256; inhibition, % at 6.95 µM; 2,900 compounds, 47% hits;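 active = mean inhibition over the triplicate runs exceeds the activity threshold set in the earlier primary screen, cut at about 20% in these data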
ADAM17 confirm: human ADAM17 inhibition, confirmation; shares compounds with ADAM17 inh; recombinant ADAM17, EDANS/DABCYL QFRET peptide cleavage; inhibition, % at 6.95 µM; 2,900 compounds, 65% hits;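 active = mean inhibition across replicates above the hit cutoff set in the primary screen, cut at about 8.5% in these data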
A number is an active result; i = inactive; nt = no result shown. Most compounds without a hit are left out; they make up all but 4.7% or so of the library.

SMILES	ADAM10 inh	proKLK7 act	MPTP inh	DSG3 Ab inh	ADAM17 inh	rCAG binder	MPTP counter	ADAM10 confirm	ADAM17 counter	others
N#C/C(=N\Nc1ccc([N+](=O)[O-])cc1)C(N)=S	19.9	i	85.8	i	i	i	62.0	i	i
CCc1ccc(NC(=O)c2ccc(F)c(S(=O)(=O)N(CC)c3ccccc3)c2)cc1	20.2	i	62.1	i	i	i	76.1	i	i
CCOC(=O)[C@H]1[C@H]2COc3ccccc3[C@@H]2N2C(=O)c3c(C)cc(C)cc3NC(=O)[C@@]12C	i	i	i	i	i	i	nt	nt	nt
CC1CCCN(CCCNC(=O)c2cc3c(Cl)nc4ccccc4c3s2)C1 (centres undefined)	i	i	i	i	i	i	nt	nt	nt
CC(=O)c1ccc(N2CCN(S(=O)(=O)c3ccc4c5c3CC(=O)N5CC(C)S4)CC2)cc1 (centres undefined)	nt	nt	i	i	nt	nt	nt	nt	nt
COc1cccc(CCNC(=O)c2cc(COc3ccc(C)c(C)c3)on2)c1OC	i	i	i	i	i	i	nt	nt	nt
S=C(Nc1ccc(Nc2ccccc2)cc1)NC1CCCCCC1	29.8	i	63.1	i	10.2	i	65.6	i	i	ADAM10 counter=27.6;ADAM17 confirm=16.7
O=S(=O)(c1ccc(NC(=S)NCCC(c2ccccc2)c2ccccc2)cc1)N1CCOCC1	20.6	i	97.0	i	14.6	i	80.1	i	i	ADAM10 counter=30.6;ADAM17 confirm=17.5
CC1(C(=O)Nc2ccc3c(c2)OCO3)CCN1C(=O)c1ccco1 (centres undefined)	i	i	i	nt	i	i	nt	nt	nt
O=C(Nc1ccc(Cl)c([N+](=O)[O-])c1)C(Sc1ccccc1)c1ccccc1 (centres undefined)	26.2	i	105.2	i	11.5	i	80.3	i	i
CCN(CC)C(=O)COC(=O)c1cc(-c2ccc(OC)cc2)nc2ccccc12	i	i	i	i	i	i	nt	nt	nt
COc1ccc(NS(=O)(=O)c2ccc3oc(SCc4ccc(F)cc4)nc3c2)cc1	25.3	i	60.0	i	11.4	i	50.0	i	i	ADAM10 counter=22.2;ADAM17 confirm=12.1
CNC(=O)c1cc(Oc2ccc(NC(=O)Nc3ccc(Cl)c(C(F)(F)F)c3)cc2)ccn1	24.8	i	56.6	i	15.7	i	46.1	i	i	ADAM10 counter=35.4;ADAM17 confirm=20.4
Cc1ccc(NC(=O)C(C)c2ccc([N+](=O)[O-])cc2)cc1Cl (centres undefined)	23.6	i	79.9	i	i	i	87.0	i	i
C[C@@H]1CCCCO[C@@H](CN(C)C(=O)CCC(F)(F)F)[C@@H](C)CN([C@H](C)CO)C(=O)c2cc(NS(=O)(=O)c3cccs3)ccc2O1	i	i	nt	nt	i	i	nt	nt	nt
Cc1ccc(S(=O)(=O)Nc2ccc(N=Nc3ccc(O)cc3)cc2)cc1	22.1	i	55.7	i	i	i	42.7	i	i
Cc1cccc(NS(=O)(=O)c2ccc(C3CCCCC3)cc2)c1	32.0	i	90.2	i	16.2	i	92.8	i	i	ADAM10 counter=24.5;ADAM17 confirm=14.8
Cc1ccc(S(=O)(=O)N2C[C@H]3C(=O)C[C@@H](c4ccccc4)N(S(=O)(=O)c4ccc(C)cc4)[C@H]3C[C@H]2c2ccccc2)cc1	i	i	i	i	i	i	nt	nt	nt
CC(=O)c1sc(NC(=O)CCc2ccccc2)nc1C	i	i	i	i	i	i	nt	nt	nt

Assay outcomes: PubChem, several laboratories
